# PubChem BioAssay (NCI)
# Compounds without any hit were thinned out: in the full panel of roughly 83,000, 20% have a hit.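 Cell lines were cultured in 96-well plates, exposed to a single compound concentration, and assessed for percent growth 48 hours later.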 Unmarked numbers belong to inactive results. Activity calls are given as the source filed them. The calls were made as follows: active = growth percent below 10; inactive = the rest.
# Columns and labels:
# Test in all cases: NCI-60 one-dose screen, 48 h (100 = growth as untreated, 0 = no growth, -100 = all killed)
# Conditions in all cases: 10 µM unless noted
# [1] = tested on: SR leukemia
# [2] = tested on: RPMI-8226 leukemia
# [3] = tested on: OVCAR-8 ovarian
# [4] = tested on: OVCAR-5 ovarian
# [5] = tested on: OVCAR-4 ovarian
# [6] = tested on: SK-OV-3 ovarian
# [7] = tested on: IGROV1 ovarian
# [8] = tested on: OVCAR-3 ovarian
# [9] = tested on: HS 578T breast
# [10] = tested on: NCI/ADR-RES ovarian
Structure (SMILES),growth [1],growth [2],growth [3],growth [4],growth [5],growth [6],growth [7],growth [8],growth [9],growth [10]
COc1cc(-c2nn(-c3ccc(Br)cc3)cc2C(=O)O)ccc1O,84.1%,95.7%,105%,122%,101%,100%,91.2%,101%,101%,104%
CC(=O)Nc1ccc(S(=O)(=O)Nc2cccc(-c3nc(-c4ccc(NC(=O)c5cccnc5)cc4Cl)no3)c2)cc1,19%,43.8%,38.8%,84.7%,53%,20.9%,54.7%,20.7%,24.5%,94.7%
CCn1c(O)c(/C=N/NC(=O)C(C)c2ccc(CC(C)C)cc2)sc1=S (stereo not given),26.3%,1.77% (active),22.6%,52%,56.7%,45.3%,24.1%,1.8% (active),17.8%,5.41% (active)
Cc1ccc(C2Oc3ccccc3C3CC(c4cccs4)=NN32)cc1 (stereo not given),102%,95.3%,99.7%,102%,93.6%,90.1%,80.2%,100%,86.7%,96.6%
C=CCSSC1N=CNc2nc[nH]c21 (stereo not given),13%,-15.1% (active),22.6%,42.7%,34.4%,8.8% (active),64.5%,32.3%,54.5%,26.5%
Cc1ccc(-c2onc3c(=O)[nH]nc(-c4ccccc4)c23)cc1,28%,17.9%,36.7%,62.3%,67.3%,14.9%,52.4%,7.2% (active),16.7%,25.2%
O=c1cc(CSc2nnc(-c3ccc(F)cc3)o2)c2ccc3ccccc3c2o1,94.1%,101%,96.4%,93%,108%,82.4%,101%,101%,95.5%,91.8%
C#CCOc1ccc2ncnc(NCc3cccc(NC(=O)CCl)c3)c2c1,15.7% [8.25 µM],21% [8.25 µM],17.2% [8.25 µM],55.3% [8.25 µM],31.6% [8.25 µM],83% [8.25 µM],-68.1% [8.25 µM] (active),24.2% [8.25 µM],50.2% [8.25 µM],77.7% [8.25 µM]
CN(Cc1cc(Cl)cc(Cl)c1O)Cc1cc(Cl)cc(Cl)c1O,62.6%,70.7%,63.6%,89.8%,40.2%,78.3%,54.2%,49.1%,92.8%,62.4%
O=c1cc(/C(=C2/C=CC=N2)c2ccc[nH]2)c2cc(Cl)ccc2o1,23.7%,51%,-4.06% (active),93.1%,77%,34.8%,31.5%,-20.3% (active),22.2%,5.06% (active)
Cc1cc(N[C@@H]2CCC[C@H](Nc3ccnc4cc(Cl)ccc34)C2)nc(N2CCCCCC2)n1,-57.4% (active),-52.2% (active),-43% (active),-15.8% (active),-5.16% (active),-51.9% (active),-45.5% (active),-58.8% (active),-46.8% (active),-39.8% (active)
CC1=C[C@H]2c3c(c(O)c(O)c4oc5ccccc5c(=O)c34)[C@H](c3cc(O)c(O)c4oc5ccccc5c(=O)c34)[C@H]2C(C)(C)C1,0.353% (active),15.2%,1.23% (active),25.8%,1.7% (active),-14.1% (active),-4.25% (active),10.4%,-4.62% (active),23.9%
C=C1c2nc3ccccc3n2C=C(c2ccc(Cl)cc2)N1Cc1ccc(OC)cc1,-2.2% (active),30.9%,91.1%,72.1%,71.6%,85.8%,55.2%,85.4%,104%,62.7%
CCCCn1c(-c2ccc(C(=O)O/N=C(\N)c3ccc4ccccc4c3)cc2)nc(-c2ccccc2)c1-c1ccccc1,12.1%,67.3%,72.2%,79.1%,55.5%,99%,-61.9% (active),71.7%,57.9%,30.9%
CC1CCNC(C)C1 (stereo not given),105%,98.2%,107%,113%,99.6%,99.6%,116%,112%,104%,106%
Cn1c(NCCc2ccc(O)c(O)c2)nc2c1c(=O)n(Cc1ccc(Br)cc1)c(=O)n2C,61.6%,25.6%,71.9%,99.4%,53.2%,75.5%,37.7%,69.4%,95.3%,82.5%
Cn1c(NCCc2ccc(O)c(O)c2)nc2c1c(=O)n(Cc1ccc(Cl)c(Cl)c1)c(=O)n2C,56%,19.1%,74.4%,83.1%,52.8%,81%,32%,64.9%,75.6%,77.3%
Cn1ccnc1C(=O)/C=C/c1ccc(CC(=O)Nc2ccccc2)cc1,-10.7% (active),-12.5% (active),-0.35% (active),29.6%,31.4%,27.3%,12.7%,-7.34% (active),37.2%,13.5%
Cn1cccc1-c1nc2c3c(ccc2[nH]1)C(=O)c1ccccc1C3=O,27.1%,61.5%,85.8%,90.4%,46.5%,118%,79.1%,95%,115%,81.8%
Cc1ccccc1COc1ccc(-c2ccnn2-c2ccc(Cl)cc2)cc1,33.8%,77.6%,75.3%,91.7%,85.7%,63.7%,57.5%,26.6%,60.9%,38%
CC/C=C\C[C@H](O)C/C=C1/C(=O)C=C[C@@]1(C)C/C=C\CCCC(=O)OC,103%,103%,97.8%,99.8%,101%,112%,109%,114%,103%,94.8%
N#Cc1nnn(-c2ccc(S(N)(=O)=O)cc2)c1NCC(=O)c1ccccc1,90.7%,87.5%,91.6%,108%,89.8%,91.9%,99.5%,106%,98.3%,105%
CNC(=O)c1cc(Oc2ccc(NC(=O)Nc3ccc(Cl)c(OC(F)(F)F)c3)c(F)c2)ccn1,30%,13.6%,30.3%,56.7%,5.4% (active),64.9%,46.4%,39.8%,51.9%,31.6%
CC/C=C\C/C=C\C[C@H]1C/C=C2/C(=O)C=C[C@@H]2C/C=C\CCC(=O)O1,0.464% (active),-14.6% (active),7.21% (active),44.6%,26.7%,40.9%,13.1%,2.66% (active),43.6%,17.9%
Oc1ccccc1-c1nnc(CNc2ccc(Cl)cc2)o1,10.4%,23.4%,18.6%,64%,34.2%,19.5%,25.9%,26.1%,57.6%,13.4%
Nc1n[nH]c2ccc([C@@H]3Nc4ccc5cn[nH]c5c4[C@H]4C5CCC(C5)[C@@H]34)cc12 (stereo not given in full),14.3%,40.3%,35.5%,40.3%,35.2%,37.7%,22.1%,-5.18% (active),21.2%,20.7%
COc1ccc(C2CC(c3ccc(Cl)cc3)=NN2/C=C2\SC(=S)N(NC(=O)Cc3ccccc3Nc3c(Cl)cccc3Cl)C2=O)cc1 (stereo not given),16.8%,71.9%,23.3%,86.3%,74.7%,77.9%,38.9%,84.4%,75.6%,82%
